Data reported in PubChem BioAssay (Tox21).
“And” between values parts separate entries of the source, which are not always exact repeats. Equal entries are not always repeated. Results filed as inconclusive are left out. A structure can be active in one record and inactive in another. The source made the active and inactive calls. Unless noted, calls follow the shape of the dose curve; as a rule, active = well fitted curve in the direction sought with a large enough effect in the repeat runs; inconclusive = weak or mixed curves; inactive = no such curve, though single readings can be large; an effect the other way counts as inactive or inconclusive.

What was measured:
[1] = target: Retinoic acid receptor RXR-alpha (Homo sapiens) (UniProt P19793); experiment: qHTS assay to identify small molecule agonists of the RXR signaling pathway (AID 1159527; calls by dose curve; also: nearly all actives have a fitted effect of over 35% in size; also: potency is read from the fitted curve at half-maximal effect)
How it was run: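 Agonist mode; 9-cis retinoic acid positive control. HEK 293T UAS-bla reporter cells, 2% charcoal-stripped FBS, 16 hr compound exposure at 37 C/5% CO2. LiveBLAzer B/G FRET substrate 2 hr RT; ex 405, em 460/530 nm.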

[2] = qHTS assay to identify small molecule agonists of the RXR signaling pathway - cell viability counter screen (AID 1159529); also: series mostly up to about 77 µM; nearly all actives have a fitted effect of over 50% in size
How it was run: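 Luminescence from CellTiter-Glo (30 min, RT) measured viability in the same wells as the beta-lactamase reporter readout. Cells: GeneBLAzer RXR-alpha HEK 293T, 2% charcoal-stripped FBS. Compound exposure 16 hr, 37 C.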

[3] = qHTS assay to identify small molecule antagonists of the retinoid acid receptor (RAR) signaling pathway - cell viability counter screen (AID 1159551); also: nearly all actives have a fitted effect of over 35% in size
How it was run: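 C3RL4 cells were seeded overnight at 37 C, then treated with compounds plus 1 uM (final) retinol for 6 h at 37 C. Viability was read as ATP by CellTiter-Glo luminescence after 30 min at room temperature.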

[4] = qHTS assay to identify small molecule antagonists of the retinoic acid receptor (RAR) signaling pathway (AID 1159552; also: nearly all actives have a fitted effect of over 50% in size; also: potency is read from the fitted curve at half-maximal effect)
How it was run: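 Luminescence from a RARE luciferase reporter in C3RL4 cells served as read-out. Cells received compounds together with 1 uM final retinol and incubated 6 hr at 37 C before detection reagent was added for 30 min at room temperature.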

[5] = qHTS assay to identify small molecule agonists of the retinoic acid receptor (RAR) signaling pathway (AID 1159553)
How it was run: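 C3RL4 cells carrying a RARE luciferase reporter were plated overnight at 37 C, then exposed to compounds in DMSO for 6 hr at 37 C and 5% CO2. Luminescence was read 30 min after luciferase reagent addition at room temperature.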

[6] = target: Luciferin 4-monooxygenase (Photinus pyralis) (UniProt P08659); experiment: qHTS assay to identify small molecule inhibitors of firefly luciferase (AID 1224835); also: series mostly up to about 120 µM; nearly all actives have a fitted effect of over 25% in size
How it was run: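 Quantitative HTS format; KM concentrations of both substrates. Purified P. pyralis FLuc activity quantified from luminescence images.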

[7] = qHTS assay to identify small molecule antagonists of the constitutive androstane receptor (CAR) signaling pathway - cell viability counter screen (AID 1224837); also: series mostly up to about 92 µM; nearly all actives have a fitted effect of over 45% in size
How it was run: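 HepG2 cells stably expressing hCAR and a CYP2B6-2.2kb reporter were plated and pre-incubated 4 hr at 37 C/5% CO2, then given compounds at 15 concentrations plus 50 nM CITCO (final). After 23 hr, viability was read by CellTiter-Fluor fluorescence.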

[8] = target: Nuclear receptor subfamily 1 group I member 3 (Homo sapiens) (UniProt Q14994); experiment: qHTS assay to identify small molecule antagonists of the constitutive androstane receptor (CAR) signaling pathway (AID 1224838); also: nearly all actives have a fitted effect of over 40% in size
How it was run: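 HepG2 cells stably co-transfected with hCAR and a CYP2B6-2.2kb luciferase reporter were seeded 4 h before compound addition at 15 concentrations. Cells were stimulated with 50 nM CITCO (final) for 24 h at 37 C; luciferase luminescence was then read.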

[9] = target: Nuclear receptor subfamily 1 group I member 3 (Homo sapiens) (UniProt Q14994); experiment: qHTS assay to identify small molecule agonists of the constitutive androstane receptor (CAR) signaling pathway (AID 1224839);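 also: HepG2 cells stably carrying human CAR and a CYP2B6 luciferase reporter; series mostly up to about 92 µM; nearly all actives have a fitted effect of over 15% in size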
How it was run: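 Luminescence read-out (ONE-Glo, 30 min, room temperature) from double-stable HepG2-CYP2B6-hCAR cells exposed 24 h to 15-point compound series in presence of 0.75 uM PK11195 final.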

[10] = qHTS assay to identify small molecule antagonists of the estrogen related receptor signaling pathway with the pleiotropic PPARgamma coactivator (PGC) from Tox21 10K library - cell viability counter screen (AID 1224840; active = well fitted cell-killing curve with a large enough effect in the repeat runs, not every such curve was filed as active; also: nearly all actives have a fitted effect of over 40% in size; also: potency is read from the fitted curve at half-maximal effect)
How it was run: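 PGC/ERR cells were seeded at 2,000 cells/well and left 6 hours at 37 C/5% CO2 before pin-tool addition of compounds in DMSO. After 17.5 hours at 37 C, CellTiter-Fluor was added and fluorescence read 30 minutes later.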

[11] = qHTS assay to identify small molecule antagonists of the estrogen related receptor signaling pathway with the pleiotropic PPARgamma coactivator (PGC) from Tox21 10K library (AID 1224841; call rule not given here; also: actives are mostly falling curves and most rising ones were filed inactive; nearly all actives have a fitted effect of over 50% in size; also: potency is read from the fitted curve at half-maximal effect; as to activity, negative = inhibition: series mostly up to about 92 µM)
How it was run: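 PGC/ERR reporter cells were seeded at 2,000 cells/well and held 6 hours at 37 C/5% CO2 before pin-tool addition of compounds in DMSO. After 18 hours at 37 C, One-Glo was added and luminescence read after 30 minutes at room temperature.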

[12] = qHTS assay to identify small molecule agonists of the estrogen related receptor signaling pathway with the pleiotropic PPARgamma coactivator (PGC) from Tox21 10K library (AID 1224842); also: nearly all actives have a fitted effect of over 15% in size
How it was run: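 PGC/ERR reporter cells (NTP line) were seeded 2,000 per well, rested 6 h at 37 C/5% CO2, then pin-dosed with compounds in DMSO for 18 h at 37 C; luciferase read by One-Glo luminescence after 30 min at room temperature.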

[13] = qHTS assay to identify small molecule antagonists of the estrogen related receptor (ERR) signaling pathway from Tox21 library - cell viability counter screen (AID 1224834); also: nearly all actives have a fitted effect of over 30% in size; also: potency is read from the fitted curve at half-maximal effect
How it was run: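 ERR reporter cells were plated 6 h before compound addition, then exposed to test compounds in DMSO for 17.5 h at 37 C. Viability was read as CellTiter-Fluor fluorescence after a 30-minute incubation at 37 C.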

[14] = qHTS assay to identify small molecule agonists of the constitutive androstane receptor (CAR) signaling pathway - cell viability counter screen (AID 1224836); also: nearly all actives have a fitted effect of over 45% in size; also: potency is read from the fitted curve at half-maximal effect; as to viability change, negative = cytotoxic: series mostly up to about 92 µM
How it was run: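 Viability read-out: CellTiter-Fluor fluorescence after 23 h compound exposure at 37 C/5% CO2 in double-stable HepG2-CYP2B6-hCAR cells, with PK11195 present at 0.75 uM final; compounds tested in 15-point titration.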

[15] = qHTS assay to identify small molecule antagonists of the estrogen related receptor (ERR) signaling pathway - cell viability counter screen (AID 1224818);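 also: series mostly up to about 46 µM; viability measured after 17.5 h of compound exposure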
How it was run: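 ERR reporter cells plated 6 h at 37 C/5% CO2, then compounds in DMSO pin-transferred and incubated 17.5 h at 37 C. Viability read as CellTiter-Fluor fluorescence after 30 min at 37 C.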

[16] = qHTS assay to identify small molecule antagonists of the estrogen related receptor (ERR) signaling pathway (AID 1224819;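 also: luminescence from an ERR-driven luciferase reporter measured with One-Glo reagent; series mostly up to about 46 µM; nearly all actives have a fitted effect of over 50% in size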)
How it was run: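 ERR reporter cells were plated at 2,000 cells/well and left 6 h at 37 C/5% CO2 before pin-tool transfer of compounds in DMSO. After 18 h at 37 C, One-Glo was added and luminescence was read 30 min later at room temperature.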

[17] = qHTS assay to identify small molecule agonists of the estrogen related receptor (ERR) signaling pathway (AID 1224820)
How it was run: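 Cells: ERR line from NTP, 2,000/well. Pre-incubation 6 h, 37 C/5% CO2. Compound (DMSO) pin transfer, 18 h 37 C. One-Glo, 30 min RT, luminescence.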

[18] = test system: estrogen-related receptor alpha (ERRalpha) with PGC-1alpha coactivator, human; experiment: qHTS assay to identify small molecule antagonists of the estrogen related receptor signaling pathway with the pleiotropic PPARgamma coactivator (PGC) (AID 1224821; calls by dose curve)
How it was run: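 Luminescent read-out (One-Glo, 30 min at room temperature) following 18 h treatment of PGC/ERR cells at 37 C with compounds delivered in DMSO. Cells had settled 6 h at 37 C/5% CO2 before dosing.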

[19] = qHTS assay to identify small molecule antagonists of the estrogen related receptor signaling pathway with the pleiotropic PPARgamma coactivator (PGC) cell viability counter screen (AID 1224822; also: series mostly up to about 46 µM)
How it was run: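 PGC/ERR cells were seeded at 2,000 cells/well, rested 6 h at 37 C/5% CO2, then given compounds in DMSO by pin tool and incubated 17.5 h at 37 C. Viability came from CellTiter-Fluor fluorescence after 30 min.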

[20] = qHTS assay to identify small molecule agonists of the estrogen related receptor signaling pathway with the pleiotropic PPARgamma coactivator (PGC) (AID 1224823)
How it was run: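 Steps: plate PGC/ERR cells at 2,000 cells/well; incubate 6 h, 37 C/5% CO2; pin-transfer compounds (DMSO); incubate 18 h, 37 C; add One-Glo; 30 min RT; read luminescence.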
% is scaled to controls: 0 for no effect and ±100 for the full control effect.

Chain of Nuclear receptor subfamily 1 group I member 3 (Homo sapiens) (Q14994 whole entry, looked up): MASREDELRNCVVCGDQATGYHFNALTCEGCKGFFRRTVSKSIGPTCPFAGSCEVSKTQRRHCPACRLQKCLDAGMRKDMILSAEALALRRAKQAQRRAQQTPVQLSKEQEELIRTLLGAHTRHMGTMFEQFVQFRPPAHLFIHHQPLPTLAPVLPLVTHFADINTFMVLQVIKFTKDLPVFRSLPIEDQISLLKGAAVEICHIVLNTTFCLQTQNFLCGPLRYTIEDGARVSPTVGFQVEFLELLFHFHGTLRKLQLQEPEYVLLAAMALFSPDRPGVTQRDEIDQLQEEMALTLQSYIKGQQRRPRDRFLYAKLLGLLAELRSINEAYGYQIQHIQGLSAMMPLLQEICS
Chain of Luciferin 4-monooxygenase (Photinus pyralis) (P08659 whole entry, looked up): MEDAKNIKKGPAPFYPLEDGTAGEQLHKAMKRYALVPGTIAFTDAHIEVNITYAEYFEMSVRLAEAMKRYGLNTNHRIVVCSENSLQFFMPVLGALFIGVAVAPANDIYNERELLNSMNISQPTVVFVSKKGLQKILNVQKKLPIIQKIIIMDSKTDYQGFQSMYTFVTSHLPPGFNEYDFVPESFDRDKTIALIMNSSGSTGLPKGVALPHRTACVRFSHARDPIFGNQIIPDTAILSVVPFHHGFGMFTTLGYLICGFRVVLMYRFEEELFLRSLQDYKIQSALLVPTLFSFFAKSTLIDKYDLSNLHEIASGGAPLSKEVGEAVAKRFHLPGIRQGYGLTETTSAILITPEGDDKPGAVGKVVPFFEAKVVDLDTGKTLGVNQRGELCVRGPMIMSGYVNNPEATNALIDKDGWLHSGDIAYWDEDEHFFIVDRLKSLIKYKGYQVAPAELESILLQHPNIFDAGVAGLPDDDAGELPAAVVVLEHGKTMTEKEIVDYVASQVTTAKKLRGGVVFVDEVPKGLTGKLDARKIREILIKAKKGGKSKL
Chain of Retinoic acid receptor RXR-alpha (Homo sapiens) (P19793 whole entry, looked up): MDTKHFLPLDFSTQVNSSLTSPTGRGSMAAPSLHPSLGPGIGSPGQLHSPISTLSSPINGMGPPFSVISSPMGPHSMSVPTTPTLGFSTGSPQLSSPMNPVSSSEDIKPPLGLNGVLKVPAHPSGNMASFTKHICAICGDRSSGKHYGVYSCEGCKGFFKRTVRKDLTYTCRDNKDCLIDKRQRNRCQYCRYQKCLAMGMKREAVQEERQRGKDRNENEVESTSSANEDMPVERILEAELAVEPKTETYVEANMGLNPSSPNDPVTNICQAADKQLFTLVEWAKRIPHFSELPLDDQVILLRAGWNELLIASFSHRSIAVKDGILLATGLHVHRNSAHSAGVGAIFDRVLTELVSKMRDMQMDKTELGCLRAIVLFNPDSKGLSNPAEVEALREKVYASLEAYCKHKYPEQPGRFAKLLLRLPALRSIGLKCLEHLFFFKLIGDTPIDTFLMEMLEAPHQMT

CCC(Cl)CCl (stereo unspecified)
inactive: Potency [1] | Potency [2] | Potency [3] | Potency [4] | Potency [5] | Potency [6] | Potency [7] | Potency [8] | Potency [9] | Potency [10] | Potency [11] | Potency [12]

CCn1cc[n+](C)c1
inactive and 19.8 µM (active): Potency [1]
inactive: Potency [2] | Potency [3] | Potency [6]
inactive and 55 µM (active): Potency [10]
inactive and 30.9 µM (active): Potency [13]

CN1C(=O)C(O)N=C(c2ccccc2)c2cc(Cl)ccc21 (stereo unspecified)
active: Potency [4] 63.3 µM
inactive: Potency [1] | Potency [2] | Potency [3] | Potency [5] | Potency [6] | Potency [14] | Potency [7] | Potency [10] | Potency [11] | Potency [12]

Clc1cc(C(Cl)(Cl)Cl)cnc1Cl
active: Potency [14] 43.3 µM
inactive: Potency [1] | Potency [2] | Potency [3] | Potency [4] | Potency [10] | Potency [11] | Potency [12]

c1ccoc1
inactive: Potency [1] | Potency [2] | Potency [3] | Potency [13] | Potency [14] | Potency [7] | Potency [10]

CC(Cl)C(C)Cl (stereo unspecified)
inactive: Potency [1] | Potency [2] | Potency [3] | Potency [4] | Potency [13] | Potency [6] | Potency [14] | Potency [7] | Potency [10] | Potency [11] | Potency [12]

ClC=C(Cl)Cl
inactive: Potency [1] | Potency [2] | Potency [3] | Potency [13] | Potency [6] | Potency [14] | Potency [7] | Potency [8] | Potency [9] | Potency [10] | Potency [11] | Potency [12]

CCN(C)N=O
inactive: Potency [1] | Potency [2] | Potency [3] | Potency [4] | Potency [5] | Potency [6] | Potency [7] | Potency [8] | Potency [9] | Potency [10]

COP(=O)(OC)O/C(=C/Cl)c1cc(Cl)c(Cl)cc1Cl
active: Potency [4] 57.5 µM | Potency [11] 8.13 µM
inactive: Potency [1] | Potency [2] | Potency [3] | Potency [7] | Potency [12]

NCC(CC(=O)O)c1ccc(Cl)cc1 (stereo unspecified)
inactive: activation [1] 1.21% [at 0.29 µM] | activity change, negative = cytotoxicity [2] 15% [at 0.29 µM] | activity change, negative = cytotoxicity [3] -0.97% [at 0.349 µM] | outcome [15] | outcome [16] | outcome [17] | Potency [18] | Potency [19] | outcome [20] | viability change, negative = cytotoxic [13] 4.17% [at 0.349 µM] | activity change, negative = inhibition [6] 0.511% [at 0.435 µM] | viability change, negative = cytotoxic [14] 7.94% [at 0.349 µM] | activity change, negative = cytotoxicity [7] 8.53% [at 0.349 µM] | viability change, negative = cytotoxic [10] 7.5% [at 0.349 µM] | activity, negative = inhibition [11] -1% [at 0.349 µM] | activation [12] -1% [at 0.349 µM]

O=C(CBr)c1ccccc1
inactive: Potency [1] | Potency [2] | Potency [3] | Potency [4] | Potency [6] | Potency [14] | Potency [7] | Potency [8] | Potency [10]

CC(C)=CCOc1c2occc2cc2ccc(=O)oc12
inactive: Potency [1] | Potency [2] | Potency [4] | Potency [5] | outcome [15] | outcome [17] | Potency [18] | Potency [19] | outcome [20] | Potency [13] | Potency [6] | Potency [14] | Potency [7] | Potency [8] | Potency [10] | Potency [11] | Potency [12]
